Laboratory results as given in PubChem BioAssay AID1159580 (chemical genetic matrix, 2015).
Hit rate of the full screen: of about 5,500 compounds, about 2,000 (36%) were called active. Not shown: some 18% with an inconclusive outcome. Rule as the data show it: active = normalized growth mostly below about 0.91 (no sharp cut-off); inconclusive = no clear call, values can overlap the other calls; inactive = mostly above about 0.92. This is one part of the list.

Assay: chemical genetic growth profiling, strain panel (AID 1159580);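 also: tested at 20 µM; growth read once vehicle control cultures reached saturation at 30 °C; 1 = growth at the plate median or of vehicle wells; lower values mean less growth of the strain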
Conditions: growth OD

Measured: normalized growth

CCOCN(C(=O)CCl)c1c(C)cccc1CC
inactive: S. cerevisiae deletion strains, locus YJR043C, strain POL32, stronger effect = lower value 0.983 | S. cerevisiae deletion strains, locus YJR075W, strain HOC1, stronger effect = lower value 0.993 | S. cerevisiae deletion strains, locus YKL009W, strain mrt4, stronger effect = lower value 0.989 | S. cerevisiae deletion strains, locus YKL068W, stronger effect = lower value 0.973 | S. cerevisiae deletion strains, locus YKL085W, strain MDH1 (second series), stronger effect = lower value 0.991 | S. cerevisiae deletion strains, locus YKL085W, strain MDH1, stronger effect = lower value 0.991 | S. cerevisiae deletion strains, locus YKL160W, strain elf1, stronger effect = lower value 0.995 | S. cerevisiae deletion strains, locus YKL190W, strain CNB1, stronger effect = lower value 0.983 | S. cerevisiae deletion strains, locus YKR001C, strain vps1, stronger effect = lower value 0.986 | S. cerevisiae deletion strains, locus YKR026C, strain gcn3, stronger effect = lower value 0.985 | S. cerevisiae deletion strains, locus YKR091W, strain srl3, stronger effect = lower value 0.988 | S. cerevisiae deletion strains, locus YLL001W, strain dnm1, stronger effect = lower value 0.989 | S. cerevisiae deletion strains, locus YLL026W, stronger effect = lower value 0.991 | S. cerevisiae deletion strains, locus YLL041C, strain sdh2, stronger effect = lower value 0.988 | S. cerevisiae deletion strains, locus YLR027C, strain aat2, stronger effect = lower value 0.976 | S. cerevisiae deletion strains, locus YLR039C, strain RIC1, stronger effect = lower value 0.994 | S. cerevisiae deletion strains, locus YLR058C, strain SHM2, stronger effect = lower value 0.986 | S. cerevisiae deletion strains, locus YLR102C, strain apc9, stronger effect = lower value 0.974 | S. cerevisiae deletion strains, locus YLR221C, strain rsa3, stronger effect = lower value 0.981 | S. cerevisiae deletion strains, locus YLR258W, strain gsy2, stronger effect = lower value 1.02 | S. cerevisiae deletion strains, locus YLR262C, strain YPT6 (second series), stronger effect = lower value 0.969 | S. cerevisiae deletion strains, locus YLR262C, strain YPT6, stronger effect = lower value 1.01 | S. cerevisiae deletion strains, locus YLR268W, strain sec22, stronger effect = lower value 0.979 | S. cerevisiae deletion strains, locus YLR320W, strain mms22, stronger effect = lower value 0.986 | S. cerevisiae deletion strains, locus YLR330W, strain CHS5, stronger effect = lower value 0.977 | S. cerevisiae deletion strains, locus YLR342W, strain FKS1 (second series), stronger effect = lower value 0.98 | S. cerevisiae deletion strains, locus YLR342W, strain FKS1, stronger effect = lower value 0.978 | S. cerevisiae deletion strains, locus YLR357W, strain rsc2, stronger effect = lower value 0.961 | S. cerevisiae deletion strains, locus YLR370C, strain arc18, stronger effect = lower value 0.995 | S. cerevisiae deletion strains, locus YLR371W, strain rom2, stronger effect = lower value 0.963 | S. cerevisiae deletion strains, locus YLR384C, strain iki3, stronger effect = lower value 0.98 | S. cerevisiae deletion strains, locus YLR418C, strain cdc73, stronger effect = lower value 1.03 | S. cerevisiae deletion strains, locus YML016C, strain PPZ1, stronger effect = lower value 0.992 | S. cerevisiae deletion strains, locus YML032C, strain rad52, stronger effect = lower value 0.969 | S. cerevisiae deletion strains, locus YML120C, strain ndi1, stronger effect = lower value 0.99 | S. cerevisiae deletion strains, locus YML124C, strain tub3, stronger effect = lower value 0.972 | S. cerevisiae deletion strains, locus YMR058W, strain fet3, stronger effect = lower value 0.988 | S. cerevisiae deletion strains, locus YMR078C, strain ctf18, stronger effect = lower value 0.959 | S. cerevisiae deletion strains, locus YMR125W, strain sto1, stronger effect = lower value 0.988 | S. cerevisiae deletion strains, locus YMR129W, stronger effect = lower value 0.982 | S. cerevisiae deletion strains, locus YMR205C, strain PFK2, stronger effect = lower value 0.996 | S. cerevisiae deletion strains, locus YMR223W, strain ubp8, stronger effect = lower value 0.984 | S. cerevisiae deletion strains, locus YMR231W, strain pep5, stronger effect = lower value 0.981 | S. cerevisiae deletion strains, locus YMR263W, strain SAP30, stronger effect = lower value 0.983 | S. cerevisiae deletion strains, locus YMR307W, strain GAS1, stronger effect = lower value 1 | S. cerevisiae deletion strains, locus YNL067W, strain RPL9B, stronger effect = lower value 0.995 | S. cerevisiae deletion strains, locus YNL071W, strain lat1, stronger effect = lower value 0.989 | S. cerevisiae deletion strains, locus YNL128W, strain TEP1, stronger effect = lower value 0.978 | S. cerevisiae deletion strains, locus YNL153C, strain GIM3, stronger effect = lower value 1 | S. cerevisiae deletion strains, locus YNL209W, strain ssb2, stronger effect = lower value 0.998 | S. cerevisiae deletion strains, locus YNL233W, strain BNI4, stronger effect = lower value 0.996 | S. cerevisiae deletion strains, locus YNL248C, strain rpa49, stronger effect = lower value 0.984 | S. cerevisiae deletion strains, locus YNL250W, strain rad50, stronger effect = lower value 0.977 | S. cerevisiae deletion strains, locus YNL271C, strain bni1, stronger effect = lower value 0.994 | S. cerevisiae deletion strains, locus YNL298W, strain CLA4, stronger effect = lower value 0.968 | S. cerevisiae deletion strains, locus YNL307C, strain MCK1, stronger effect = lower value 0.982 | S. cerevisiae deletion strains, locus YNL322C, strain KRE1 (second series), stronger effect = lower value 0.98 | S. cerevisiae deletion strains, locus YNL322C, strain KRE1, stronger effect = lower value 0.982 | S. cerevisiae deletion strains, locus YNR049C, strain mso1, stronger effect = lower value 0.986 | S. cerevisiae deletion strains, locus YNR052C, strain pop2, stronger effect = lower value 0.957 | S. cerevisiae deletion strains, locus YOL006C, strain TOP1, stronger effect = lower value 1.02 | S. cerevisiae deletion strains, locus YOL012C, strain htz1 0.911 | S. cerevisiae deletion strains, locus YOL147C, strain pex11, stronger effect = lower value 0.981 | S. cerevisiae deletion strains, locus YOR001W, strain rrp6, stronger effect = lower value 0.969 | S. cerevisiae deletion strains, locus YOR061W, strain CKA2, stronger effect = lower value 0.999 | S. cerevisiae deletion strains, locus YOR069W, strain VPS5, stronger effect = lower value 0.987 | S. cerevisiae deletion strains, locus YOR070C, strain gyp1, stronger effect = lower value 0.98 | S. cerevisiae deletion strains, locus YOR080W, strain dia2, stronger effect = lower value 0.975 | S. cerevisiae deletion strains, locus YOR083W, strain WHI5, stronger effect = lower value 1 | S. cerevisiae deletion strains, locus YOR106W, strain vam3, stronger effect = lower value 1 | S. cerevisiae deletion strains, locus YOR136W, strain idh2, stronger effect = lower value 0.98 | S. cerevisiae deletion strains, locus YOR144C, strain elg1, stronger effect = lower value 0.961 | S. cerevisiae deletion strains, locus YOR184W, strain ser1, stronger effect = lower value 0.986 | S. cerevisiae deletion strains, locus YOR265W, strain rbl2, stronger effect = lower value 1 | S. cerevisiae deletion strains, locus YOR270C, strain vph1, stronger effect = lower value 1.01 | S. cerevisiae deletion strains, locus YOR290C, strain snf2, stronger effect = lower value 1 | S. cerevisiae deletion strains, locus YOR316C, strain cot1, stronger effect = lower value 0.978 | S. cerevisiae deletion strains, locus YPL051W, strain arl3, stronger effect = lower value 0.99 | S. cerevisiae deletion strains, locus YPL055C, strain LGE1, stronger effect = lower value 1 | S. cerevisiae deletion strains, locus YPL078C, strain atp4, stronger effect = lower value 0.985 | S. cerevisiae deletion strains, locus YPL106C, strain sse1, stronger effect = lower value 1.01 | S. cerevisiae deletion strains, locus YPL240C, strain hsp82, stronger effect = lower value 0.995 | S. cerevisiae deletion strains, locus YPL241C, strain CIN2, stronger effect = lower value 0.99 | S. cerevisiae deletion strains, locus YPR119W, strain clb2, stronger effect = lower value 0.964 | S. cerevisiae deletion strains, locus YPR141C, strain kar3, stronger effect = lower value 0.987 | S. cerevisiae deletion strains, locus YPR163C, strain tif3, stronger effect = lower value 0.958 | S. cerevisiae deletion strains, locus YPR167C, strain met16, stronger effect = lower value 0.987 | S. cerevisiae deletion strains, strain wtn01, stronger effect = lower value 0.967 | S. cerevisiae strains, strain wild type, stronger effect = lower value 0.993
